Data as given in PubChem BioAssay AID624126 (The Scripps Research Institute Molecular Screening Center, 2012).
Several values for one entry are separate records, joined by “and”; a condition that tells them apart may be missing. Identical values can stand only once. In all, about 360,000 compounds went through this assay and about 1,400 (0.39%) were called active.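 The calls were made as follows: active = activation above its plate's cutoff, the mean activation of sample wells plus 3 SD; inactive = the rest.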 The sample as a whole holds a higher share of actives than the screen did.

biological target: Muscarinic acetylcholine receptor M4 (Homo sapiens) (UniProt P08173); test: human M4 muscarinic receptor positive allosteric modulators, primary screen, CHO-K1 cells, Fluo-8 calcium fluorescence (AID 624126); conditions: CHO-K1 hM4/Gqi5, Fluo-8 calcium fluorescence, ACh EC20; at 3 µM; active compounds read high; 0% = ACh EC20, 100% = maximal ACh
Sequence (P08173 whole entry, looked up): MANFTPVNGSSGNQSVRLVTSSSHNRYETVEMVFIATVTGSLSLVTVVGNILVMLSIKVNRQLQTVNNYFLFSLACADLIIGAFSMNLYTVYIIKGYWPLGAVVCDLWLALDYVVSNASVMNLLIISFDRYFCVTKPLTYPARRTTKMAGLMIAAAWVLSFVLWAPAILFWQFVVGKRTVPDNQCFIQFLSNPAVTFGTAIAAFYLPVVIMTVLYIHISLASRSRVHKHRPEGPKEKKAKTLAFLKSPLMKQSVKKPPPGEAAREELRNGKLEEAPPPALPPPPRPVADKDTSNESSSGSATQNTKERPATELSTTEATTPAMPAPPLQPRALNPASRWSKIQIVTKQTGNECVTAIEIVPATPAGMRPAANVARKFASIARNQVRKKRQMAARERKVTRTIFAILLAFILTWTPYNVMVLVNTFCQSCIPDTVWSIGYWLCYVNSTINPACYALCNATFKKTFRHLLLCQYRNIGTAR

Structure (SMILES) | activation
COCCNc1ncnc2c1ncn2[C@H]1CN(Cc2ccc(OC)cc2)C[C@@H](CO)O1 | 16.3% (active)
COc1ccc2c(C)cc3nnnn3c2c1 | 5% (inactive)
CC(=O)n1cc([C@@H]2C=C(C(=O)N3CCN(Cc4ccc5c(c4)OCO5)CC3)O[C@H](OCc3ccc(CO)cc3)C2)c2ccccc21 | -4.81% (inactive)
Cc1cccc(N(C(=O)c2ccc(CN3CCOCC3)o2)C(C(=O)NC2CCCCC2)c2ccc(F)cc2)c1 (stereo unspecified) | 15.7% (active)
C/C(CC(=O)Nc1ccc(C)cc1C)=N\NC(=O)C(C)C | 2.54% (inactive)
Cc1cc(C)cc(N)c1 | -1.71% (inactive)
CCOc1ccc2[nH]c(=O)c(C(c3nnnn3CCOC)N3CCOCC3)cc2c1 (stereo unspecified) | 33.2% (active)
CC(C)Cn1c(N)c(C(=O)COC(=O)CN2C(=O)C3CC=CCC3C2=O)c(=O)n(C)c1=O (stereo unspecified) | -2.93% (inactive)
CN1CCN(C(=O)N2c3ccccc3CCc3ccccc32)CC1 | -20.3% (inactive)
CCOc1ccccc1C1NC(=O)NC(C)=C1C(=O)OCc1ccco1 (stereo unspecified) | -5.48% (inactive)
C=CCC1(CC=C)CCCN1C(=O)CC1C(=O)NCCN1Cc1ccccc1OC (stereo unspecified) | 9.2% (inactive)
CC(C)Oc1ccccc1C(=O)NC(CO)C(=O)O (stereo unspecified) | 7.23% (inactive)
CCCC(C)c1nnc(NC(=O)C2CC(=O)N(c3ccc(OCC)cc3)C2)s1 (stereo unspecified) | 0.96% (inactive)
O=C(OCC(=O)N(CCc1ccccc1)Cc1ccccc1)c1ccccc1[N+](=O)[O-] | -11% (inactive)
Cc1ccc(C2=CSC3=NS(=O)(=O)CCN23)cc1C | 5.85% (inactive)
CC(Sc1ncnc2c1cnn2-c1ccccc1)C(=O)Nc1ccc(N2CCOCC2)cc1 (stereo unspecified) | 23.6% (active)
Cc1cc2c(cc1C)[n+](C)cn2CC(O)COCC1CC=CCC1 (stereo unspecified) | 4.04% (inactive)
CC(OC(=O)/C=C/c1ccccc1)C(=O)Nc1ccc(C(N)=O)cc1 (stereo unspecified) | 5.82% (inactive)
COC(=O)c1ccc(CNC(=O)C2CCC(=O)N(Cc3cccc(F)c3)C2)cc1 (stereo unspecified) | 2.75% (inactive)
Cc1ccc(C(=O)CN2C(=O)NC3(CCc4ccccc43)C2=O)c(C)c1 (stereo unspecified) | -0.51% (inactive)
CCc1nnc(NS(=O)(=O)c2ccc(NC(=S)NC(=O)/C=C/c3cccs3)cc2)s1 | -0.35% (inactive)
CCOc1ccc(NC(=O)CSc2nc3ccccc3c(=O)n2Cc2cccs2)cc1 | -2.3% (inactive)
O=C1CSc2ccc(S(=O)(=O)NCc3ccccc3)cc2N1 | 0.62% (inactive)

Structure (SMILES) | activation
O=C(CSc1nnc(-c2c[nH]c3ccccc23)n1-c1ccc(F)cc1)NCc1ccco1 | 32.8% (active)
Cc1cc(=O)oc2c(C(=O)c3ccccc3)c(OCC(N)=O)ccc12 | -2.31% (inactive)
Cc1csc(SCC(=O)N(c2ccccc2)C(C)C)n1 | 1.05% (inactive)
O=C1NC[C@@H](c2ccccc2)OC(=O)[C@H](Cc2ccc(F)cc2)CC/C=C/C[C@H]1CC(=O)N(CCO)Cc1ccccc1 | -11.5% (inactive)
O=C(CCNC(=O)c1ccccc1Cl)NN=Cc1ccco1 | 3.05% (inactive)
COc1cc(CC(=O)N2CCC(n3nccc3NC(=O)C3CC3)CC2)cc(OC)c1OC | 0.58% (inactive)
O=C(Nc1cc(F)ccc1F)c1ccc2c(=O)n3c(nc2c1)CCC3 | 3.59% (inactive)
CC(=O)NCC(=O)N(C)C(C(=O)Nc1ccc2c(c1)OCCO2)c1ccccc1 (stereo unspecified) | 16.8% (active)
Cc1ccc(-c2cc(C(=O)NCc3cn(C)nc3C)c3cc(Br)ccc3n2)cc1 | -8.1% (inactive)
Cc1ccc(S(=O)(=O)N2CCCCC2)cc1C(=O)N1CCN(CCO)CC1 | 7.4% (inactive)
COc1ccc(CN2C(=O)C(CC(=O)NC3CCCCC3)CC(C(=O)N3CCOCC3)=C2C)cc1 (stereo unspecified) | 0.19% (inactive)
COCCn1c(SCC(=O)N2CCCCCC2)nc2c(c1=O)SCC2 | 28% (active)
CCOC(=O)c1c(CN(C)C)n(-c2ccccc2)c2cc(Br)c(O)cc12 | 1.89% (inactive)
O=C(NCCNc1ccccc1[N+](=O)[O-])c1ccccc1F | -0.9% (inactive)
CCc1nnc(NS(=O)(=O)c2ccc(NC(=O)c3cccc(OC(F)(F)C(F)F)c3)cc2)s1 | 13.1% (active)
O=S(=O)(Nc1ncccn1)c1ccc(NS(=O)(=O)c2cccc(Cl)c2Cl)cc1 | 3.83% (inactive)
COc1ccccc1Nc1ncc(C(C)=O)c(C)n1 | 2.09% (inactive)
COC(=O)[C@]12CCCCC=C1N(Cc1ccc3c(c1)OCO3)C(=O)[C@H](CC(=O)NCc1cccs1)C2 | -4.76% (inactive)
O=C(CCC(=O)OCC(F)(F)C(F)F)NCc1ccccc1 | -1.61% (inactive)
CCn1c(SC(C)C(=O)Nc2ccc(N3CCOCC3)cc2)nnc1-c1ccco1 (stereo unspecified) | 1.69% (inactive)
CC(C)(C)C(=O)CN1C2=NCCN2c2ccccc21 | -8.44% (inactive)
CCOCCCn1c(SCC(=O)Nc2cc(OC)ccc2OC)nc2ccccc2c1=O | -0.05% (inactive)
Cc1nc(N)sc1-c1ccccc1 | 16.2% (active)

Structure (SMILES) | activation
Cc1cc(=O)[nH]c(Nc2cccc(Br)c2)n1 | -7.26% (inactive)
O=C(c1ccc(S(=O)(=O)NCc2ccco2)cc1)N1CCN(c2ccccc2)CC1 | 18.3% (inactive)
O=C1c2cccc3cc(Br)cc(c23)C(=O)N1Nc1ccccc1 | 21.6% (active)
O=C(NCc1ccncc1)NC12CC3CC(CC(C3)C1)C2 | 21.2% (active)
CC(NC(=O)COc1ccccc1)C(=O)NC1=NCCS1 (stereo unspecified) | 8.32% (inactive)
COc1ccc(-n2c(SCC(=O)NCc3ccco3)nnc2-c2c[nH]c3ccccc23)cc1 | -1.54% (inactive)
C[n+]1cccc(C(=O)O)c1 | -3.7% (inactive)
Cc1ccc2nc(-c3ccncc3)cc(C(=O)Nc3ccncc3)c2c1 | 20.7% (active)
COCCn1nnnc1C(c1cc2ccc(OC)cc2[nH]c1=O)N1CCc2ccccc2C1 (stereo unspecified) | -1.22% (inactive)
COc1ccc(CCNC(=O)COC(=O)c2ncc(Cl)c(Cl)c2Cl)cc1OC | 0.15% (inactive)
COCCn1c(SCC(=O)Nc2ccc3c(c2)CCC3)nc2ccccc2c1=O | -0.72% (inactive)
COC(=O)CSc1ncnc2c1cnn2-c1ccc(C)cc1C | 1.46% (inactive)
COc1ccc(-n2c(C)cc(C(=O)CN3C(=O)NC4(CCc5ccccc54)C3=O)c2C)cc1 (stereo unspecified) | -7.44% (inactive)
COCc1c(C(=O)OCc2c(C)noc2C)oc2ccccc12 | -3.78% (inactive)
CC(C)n1ncc2c(C(=O)N3CCN(Cc4cccs4)CC3)cc(C3CC3)nc21 | 3.71% (inactive)
CC1CN(CCOc2ccccc2[N+](=O)[O-])CC(C)O1 (stereo unspecified) | 1.64% (inactive)
O=C(NCc1cccnc1)C12CC3CC(CC(C3)C1)C2 | -4.11% (inactive)
CCCc1cc(=O)[nH]c(SCC(=O)N2C(C)CCCC2C)n1 (stereo unspecified) | 2.48% (inactive)
COc1ccc(CCNC(=O)CN2C(=O)CCSc3ccccc32)c(OC)c1 | 0.14% (inactive)
COc1ccc(NC(=O)CCn2ccnc2)c(OC)c1 | -8.61% (inactive)
CCOc1ccc(-n2c(SCC(=O)Nc3cc(C(=O)O)ccc3Cl)nc3ccccc3c2=O)cc1 | 17.1% (active)
COc1cccc(C2=CC(=O)C[C@H](c3ccc(F)cc3)C2)c1OC | 2.96% (inactive)
Cc1ccccc1C(=O)NNC(=O)CN1C(=O)c2ccccc2C1=O | 9.49% (inactive)

Structure (SMILES) | activation
CN(CC(=O)Nc1c(Cl)cccc1Cl)C(=O)c1ccncc1 | 0.17% (inactive)
CC(C)NC(=O)C(=O)N/N=C/c1ccco1 | 23.7% (active)
Cc1nc(CN2CCN(C(=O)CCc3nnc(Cc4c[nH]c5ccccc45)o3)CC2)cs1 | -5.85% (inactive)
Cc1nnc(SC(C(=O)Nc2cc(Cl)cc(Cl)c2)c2ccccc2)[nH]c1=O (stereo unspecified) | -2.22% (inactive)
COC(=O)c1ccc(CNC(=O)C2CCC(=O)N(Cc3ccccn3)C2)cc1 (stereo unspecified) | 13.8% (active)
CCOC(=O)c1sc(NC(=O)C2CSC3(C)CCC(=O)N23)nc1C (stereo unspecified) | 2.06% (inactive)
CCc1noc(C)c1C(=O)N1CCCC(N2CCN(c3ccc(F)cc3)CC2)C1 (stereo unspecified) | 20% (active)
O=C(Nc1ccccc1-c1ccccc1)c1ccccc1[N+](=O)[O-] | -0.05% (inactive)
CCCn1nc(NS(=O)(=O)c2ccccc2)c2cc3cc(C)ccc3nc21 | 9.07% (inactive)
CC(C)NC(=O)N1Cc2cc(C(=O)NCC(F)(F)F)nc(-c3cccc(-c4cc5ccccc5o4)c3)c2[C@@H]1CCO | 1.14% (inactive)
O=C1C=C(c2ccc(Cl)cc2)C(=O)N1Nc1ccccc1 | -7.82% (inactive)
Cc1c(C=O)c2ccccn2c1C(=O)c1ccncc1 | 30.8% (active)
Cn1c(SCC(=O)c2ccc(F)cc2)nnc1-c1ccccn1 | -3.85% (inactive)
COC(=O)c1ccc(OC(=O)c2nn(C)cc2Cl)c(OC)c1 | 22% (active)
CC(C)CCN1C(=O)c2ccc(C(=O)Nc3cccc(S(N)(=O)=O)c3)cc2C1=O | 23.1% (active)
Cc1ccc(C(=O)NCC(=O)NCc2cc(=O)n(C)c(=O)n2C)cc1 | -0.97% (inactive)
CCOC(=O)C1=C(c2ccccc2)O/C(=C(/C(=O)OC)C(F)(F)F)S1 | -8.8% (inactive)
CCN1CN(Cc2ccccc2)CNC1=S | 10.7% (inactive)
CCOc1ccc(/C=C/C(=O)N(CC)CC(=O)NCc2cccs2)cc1OC | -5.1% (inactive)
CC(=O)c1sc(N)nc1C | 3.44% (inactive) and -1.75% (inactive)
CCS(=O)(=O)Nc1cccc(-c2cc(-c3ccccc3)c3cc(C)ccc3n2)c1 | -23% (inactive)
O=C(CNC(=O)C12CC3CC(CC(C3)C1)C2)OCC(=O)N1CCCCC1 | -2.08% (inactive)
